Our source for the growth values is PubChem BioAssay (NCI).

The panel holds about 83,000 compounds, 20% with a hit somewhere; the sample as a whole holds those more often.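 Treatment: one concentration, 48 hours, 96-well format. Scoring: percent growth, with anything below 10 considered active.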 A number with no mark means an inactive call. Calls of active or inactive are those of the source.

Among the test systems are DU-145 prostate; MALME-3M melanoma; MDA-MB-231 breast; RXF 393 renal; SF-268 CNS; SF-295 CNS; SF-539 CNS; UACC-257 melanoma; M14 melanoma; HCT-15 colon; HT29 colon; SNB-75 CNS; SNB-19 CNS; U251 CNS; PC-3 prostate; SK-MEL-5 melanoma; UACC-62 melanoma; LOX IMVI melanoma; SK-MEL-28 melanoma.
Common to all, as to test: NCI-60 one-dose screen, 48 h (100 = growth as untreated, 0 = no growth, -100 = all killed)
Holding throughout (conditions): 10 µM unless noted

Take `O=C(Nc1ccc(F)cc1)Nc1ccc(Cl)c([N+](=O)[O-])c1`: the growth in the experiment with DU-145 prostate is 18.9%; in the experiment with MALME-3M melanoma, 27.4%; in the experiment with MDA-MB-231 breast, 40%; in the experiment with RXF 393 renal, 51.1%; in the experiment with SF-268 CNS, 32.7%; with SF-295 CNS, 8.17% (active). The growth in the experiment with SF-539 CNS was 36.2%; with UACC-257 melanoma, 34.9%; in the experiment on M14 melanoma, 24%; in the experiment with HCT-15 colon it was 11.1%; in the experiment on HT29 colon it was 13.6%; with SNB-75 CNS, 46.7%. The growth in the experiment on SNB-19 CNS was 21.5%; with U251 CNS, 15.5%; with PC-3 prostate, 6.25% (active); in the experiment on SK-MEL-5 melanoma it was 22%; in the experiment with UACC-62 melanoma, 15.9%; in the experiment with LOX IMVI melanoma it was 9.41% (active). For the same compound, in the experiment on SK-MEL-28 melanoma, the growth is 22.6%.

As to `O=C(Nc1ccc(Cl)c(Cl)c1)Nc1ccc(Cl)c([N+](=O)[O-])c1`, the growth with DU-145 prostate is 18%; with MALME-3M melanoma, -12.3% (active); in the experiment with MDA-MB-231 breast, -62.6% (active); in the experiment with RXF 393 renal, -11.8% (active); in the experiment on SF-268 CNS, 14.1%; in the experiment on SF-295 CNS, -26.6% (active). For the same compound, the growth in the experiment with SF-539 CNS was 8.74% (active); with UACC-257 melanoma it was -8.5% (active); with M14 melanoma it was 0.455% (active); in the experiment on HCT-15 colon it was 5.16% (active); with HT29 colon, 2.02% (active); with SNB-75 CNS, 16.2%. Further, the growth with SNB-19 CNS is 15.1%; in the experiment with U251 CNS it was 6.28% (active); with PC-3 prostate it was -0.546% (active); in the experiment with SK-MEL-5 melanoma, -90.2% (active); in the experiment on UACC-62 melanoma, 9.51% (active); in the experiment on LOX IMVI melanoma, -19% (active). Also, the growth in the experiment with SK-MEL-28 melanoma was 12.8%.

Take `C=C1C(=O)O[C@H]2[C@H]1CC/C(COC(=O)c1ccc(Cl)nc1)=C\CC[C@@]1(C)O[C@@H]21`: the growth with DU-145 prostate was 12.4%; in the experiment with MALME-3M melanoma, -51% (active); in the experiment on MDA-MB-231 breast, -2.63% (active); in the experiment on RXF 393 renal, -73.1% (active); in the experiment on SF-268 CNS, 56.9%; in the experiment on SF-295 CNS, 74.9%. Also, the growth was -34.5% (active) with SF-539 CNS; 34.4% with UACC-257 melanoma; 9.23% (active) with M14 melanoma; -14.6% (active) in the experiment on HCT-15 colon; -6.31% (active) in the experiment with HT29 colon; 74.9% with SNB-75 CNS. The growth was 56% with SNB-19 CNS; 44.1% in the experiment on U251 CNS; 53.2% in the experiment on PC-3 prostate; 44.8% in the experiment on SK-MEL-5 melanoma; -25.6% (active) in the experiment on UACC-62 melanoma; -79.3% (active) with LOX IMVI melanoma. Besides, the growth in the experiment with SK-MEL-28 melanoma is 1.37% (active).

`CC(=O)O[C@@H]1[C@@H](OC(C)=O)[C@H](OC(C)=O)CO[C@H]1Nc1cccc2ccccc12`: the growth in the experiment with DU-145 prostate is 100%; in the experiment with MALME-3M melanoma it was 86.9%; with MDA-MB-231 breast, 89%; with RXF 393 renal it was 105%; in the experiment with SF-268 CNS, 83.1%; with SF-295 CNS, 94.5%. For the same compound, the growth in the experiment with SF-539 CNS was 90.2%; in the experiment with UACC-257 melanoma, 103%; in the experiment with M14 melanoma, 99.6%; in the experiment on HCT-15 colon, 94%; in the experiment with HT29 colon, 84.2%; with SNB-75 CNS, 93.9%. In addition, the growth is 105% with SNB-19 CNS; 105% in the experiment on U251 CNS; 90.8% with PC-3 prostate; 103% with SK-MEL-5 melanoma; 97.2% with UACC-62 melanoma; 88.8% in the experiment with LOX IMVI melanoma. Moreover, the growth in the experiment with SK-MEL-28 melanoma was 110%.

With `O=C(O)c1cn(C2CC2)c2cc(N3CCN(C(=O)CSc4nc(NS(=O)(=O)c5ccccc5)cc(=O)[nH]4)CC3)c(F)cc2c1=O`, the growth with DU-145 prostate is 101%; with MALME-3M melanoma it was 82.4%; in the experiment on MDA-MB-231 breast it was 100%; in the experiment on RXF 393 renal, 112%; with SF-268 CNS, 93.7%; with SF-295 CNS it was 104%. The growth is 98.1% in the experiment with SF-539 CNS; 95% in the experiment with UACC-257 melanoma; 83.7% in the experiment on M14 melanoma; 94.9% with HCT-15 colon; 119% in the experiment on HT29 colon; 98.8% with SNB-75 CNS. In addition, the growth in the experiment with SNB-19 CNS was 99.3%; in the experiment on U251 CNS it was 97.7%; in the experiment on PC-3 prostate, 85%; with SK-MEL-5 melanoma, 94.6%; in the experiment with UACC-62 melanoma it was 83.8%; with LOX IMVI melanoma, 90.9%. In the experiment with SK-MEL-28 melanoma, the growth is 98%.

As for `Nc1n[nH]c2cccc(C#Cc3cccc(NC(=O)c4cccc(C(F)(F)F)c4)c3)c12`, the growth was 48.5% with DU-145 prostate; -0.658% (active) in the experiment with MALME-3M melanoma; 9.5% (active) in the experiment on MDA-MB-231 breast; -13.7% (active) in the experiment on RXF 393 renal; 32.7% with SF-268 CNS; 50.3% in the experiment with SF-295 CNS. The growth is -19.9% (active) with SF-539 CNS; 50.3% with UACC-257 melanoma; 10.4% with M14 melanoma; 30.2% in the experiment on HCT-15 colon; 13.3% in the experiment on HT29 colon; 30.5% with SNB-75 CNS. For the same compound, the growth was 80.1% with SNB-19 CNS; 49.4% in the experiment on U251 CNS; 39.9% in the experiment with PC-3 prostate; 43.9% in the experiment with SK-MEL-5 melanoma; 26.1% in the experiment on UACC-62 melanoma; 2.44% (active) in the experiment with LOX IMVI melanoma. Moreover, in the experiment on SK-MEL-28 melanoma, the growth is 23.9%.

As for `COc1ccc(SC2c3ccc(O)cc3Oc3nc(N)c(C#N)c(N)c32)cc1` (configuration not stated), the growth with DU-145 prostate is 93.1%; in the experiment on MALME-3M melanoma, 99.3%; in the experiment with MDA-MB-231 breast, 101%; in the experiment with RXF 393 renal, 122%; with SF-268 CNS, 57.3%; in the experiment on SF-295 CNS, 76.8%. Also, the growth in the experiment on SF-539 CNS is 52.1%; in the experiment with UACC-257 melanoma, 106%; in the experiment with M14 melanoma, 105%; in the experiment with HCT-15 colon, 85%; with HT29 colon, 101%; in the experiment with SNB-75 CNS, 84.7%. For the same compound, the growth in the experiment with SNB-19 CNS was 78.6%; in the experiment on U251 CNS it was 60.9%; with PC-3 prostate it was 56.1%; with SK-MEL-5 melanoma, 55.7%; in the experiment on UACC-62 melanoma, 105%; in the experiment with LOX IMVI melanoma, 33.7%. In the experiment with SK-MEL-28 melanoma, the growth is 106%.

`FC(F)(F)c1cn(CC2CNC2)c2ncnc(Cl)c12`: the growth was 108% in the experiment on DU-145 prostate; 122% with MALME-3M melanoma; 100% in the experiment on MDA-MB-231 breast; 112% in the experiment with RXF 393 renal; 99.2% in the experiment with SF-268 CNS; 100% with SF-295 CNS. Besides, the growth is 109% in the experiment with SF-539 CNS; 85.6% in the experiment on UACC-257 melanoma; 109% in the experiment with M14 melanoma; 104% in the experiment with HCT-15 colon; 92.2% with HT29 colon; 109% in the experiment with SNB-75 CNS. For the same compound, the growth with SNB-19 CNS was 99.9%; with U251 CNS, 105%; in the experiment on PC-3 prostate it was 110%; in the experiment with SK-MEL-5 melanoma it was 99.5%; with UACC-62 melanoma it was 102%; with LOX IMVI melanoma, 102%. In the experiment on SK-MEL-28 melanoma, the growth was 104%.
